Results from PubChem BioAssay (NCI).
Compounds without any hit were thinned out: in the full panel of roughly 79,000, 15% have a hit. Calls of active or inactive are those of the source. Rule as the data show it: active = growth inhibition above about 70%; inactive = the rest.

Experiments:
[1] = NCI Yeast Anticancer Drug Screen. Data for the rad52 strain (AID 147);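 also: 0% = growth of vehicle-treated control cultures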; conditions: S. cerevisiae rad52 mutant growth inhibition, stronger effect = higher value
In short: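 Compounds are applied to a genetically defined yeast strain lacking normal DNA damage repair, and inhibition of growth is expressed relative to cultures given vehicle only.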

[2] = NCI Yeast Anticancer Drug Screen. Data for the wt1 strain (AID 149);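 also: 0% = growth of vehicle-treated wt1 cultures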; conditions: S. cerevisiae wt1 strain (SPY 50644) growth inhibition, stronger effect = higher value
In short: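 wt1 strain grown with compound or vehicle; inhibition taken from the growth difference.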

[3] = NCI Yeast Anticancer Drug Screen. Data for the rad50EPP+ strain (AID 151);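 also: 0% = growth of vehicle-treated control cultures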; conditions: S. cerevisiae rad50 mutant strain, stronger effect = higher value
In short: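 Compounds were applied to the rad50EPP+ yeast strain, which bears a defined DNA repair alteration, and growth inhibition was determined relative to vehicle-treated cultures.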

[4] = NCI Yeast Anticancer Drug Screen. Data for the mgt1 strain (AID 153); conditions: S. cerevisiae mgt1 mutant growth inhibition, stronger effect = higher value
In short: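 Strain: mgt1 yeast, one of a set carrying defined DNA damage repair or cell cycle control alterations. Compound-treated growth compared with vehicle.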

[5] = NCI Yeast Anticancer Drug Screen. Data for the rad50 strain (AID 155);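 also: 0% = growth of vehicle-only cultures of the same strain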; conditions: S. cerevisiae rad50 strain growth inhibition, stronger effect = higher value
In short: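 DNA repair mutant yeast, compound exposure, growth read-out; inhibition is taken relative to vehicle.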

[6] = NCI Yeast Anticancer Drug Screen. Data for the mec2-1 strain (AID 157); conditions: S. cerevisiae mec2-1 strain, stronger effect = higher value
In short: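 Strain: mec2-1 (DNA repair/cell cycle alteration). Compound exposure, then growth measured; inhibition expressed relative to vehicle.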

[7] = NCI Yeast Anticancer Drug Screen. Data for the rad14 strain (AID 159);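 also: 0% = growth of vehicle-treated control cultures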; conditions: S. cerevisiae rad14 strain growth inhibition, stronger effect = higher value
In short: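 DNA repair-defective yeast, compound-exposed; % growth inhibition derived by comparison with vehicle-treated controls.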

[8] = NCI Yeast Anticancer Drug Screen. Data for the sgs1 mgt1 strain (AID 161);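 also: 0% = growth of cultures given vehicle only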; conditions: S. cerevisiae sgs1 mgt1 strain, stronger effect = higher value
In short: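 Read-out: growth inhibition vs vehicle controls. Cells: mutant yeast strain deficient in DNA damage repair.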

[9] = NCI Yeast Anticancer Drug Screen. Data for the CLN2oe strain (AID 163);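 also: 0% = growth of vehicle-only control cultures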; conditions: S. cerevisiae CLN2oe strain, stronger effect = higher value
In short: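 Growth of a genetically modified yeast strain is measured after compound exposure and compared with cultures given vehicle alone.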

[10] = NCI Yeast Anticancer Drug Screen. Data for the cln2 rad14 strain (AID 165);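 also: 0% = growth equal to vehicle treated cultures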; conditions: S. cerevisiae cln2 rad14 strain, stronger effect = higher value
In short: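 Compounds are applied to the cln2 rad14 yeast strain, and growth is then compared with that of vehicle-treated cultures to give inhibition.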

[11] = NCI Yeast Anticancer Drug Screen. Data for the bub3 strain (AID 167); conditions: S. cerevisiae bub3 mutant strain, stronger effect = higher value
In short: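 In this screen, a yeast mutant lacking normal mitotic checkpoint function is challenged with compound. Relative growth versus vehicle gives the inhibition value.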

[12] = NCI Yeast Anticancer Drug Screen. Data for the wt2 strain (AID 169);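 also: 0% = growth of vehicle-treated yeast cultures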; conditions: S. cerevisiae wt2 strain growth inhibition, stronger effect = higher value
In short: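 This strain belongs to a panel of yeast strains with defined genetic alterations in DNA damage repair or cell cycle control. Compounds are applied, and growth inhibition is measured against vehicle-treated cultures.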

[13] = NCI Yeast Anticancer Drug Screen. Data for the mlh1 strain (AID 171);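 also: 0% = growth of vehicle-treated control cultures of the same strain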; conditions: S. cerevisiae mlh1 strain growth inhibition, stronger effect = higher value
In short: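 Growth of the mutant yeast strain after compound exposure, expressed as inhibition relative to vehicle-only controls.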

[14] = NCI Yeast Anticancer Drug Screen. Data for the sgs1 strain (AID 173);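 also: 0% = growth of vehicle-only control cultures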; conditions: S. cerevisiae sgs1 mutant, stronger effect = higher value
In short: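 Growth of a yeast strain bearing a defined genetic alteration is measured after compound treatment. Inhibition is expressed relative to vehicle-only controls.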

[15] = NCI Yeast Anticancer Drug Screen. Data for the mlh1 rad18 strain (AID 175); conditions: S. cerevisiae mlh1 rad18 strain growth inhibition, stronger effect = higher value
In short: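 Read-out is yeast growth inhibition, calculated against vehicle-only controls. The compound was applied to a strain engineered with DNA damage repair alterations.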

[16] = at 5.0 µM (retest, dose inferred, filed as 0.5)
[17] = at 50.0 µM (retest, dose inferred, filed as 5.0)

Measured: growth inhibition

O=C1C2=C(c3ccccc31)C(c1ccccc1)N1C(=O)CSC1=N2 (stereo not drawn)
active: [1]; at 100.0 µM 73% | [4]; at 100.0 µM 81% | [5]; at 100.0 µM 74% | [6]; at 100.0 µM 73% | [7]; at 100.0 µM 74% | [11]; at 33.0 µM 79% | [11]; [17] 92% | [11]; at 50.0 µM 87.2% | [11]; at 100.0 µM 92% | [12]; at 100.0 µM 82% | [13]; at 100.0 µM 84% | [14]; at 100.0 µM 77%
inactive: [1]; at 1.2 µM 12% | [1]; at 3.7 µM 15% | [1]; at 11.0 µM 25% | [1]; at 33.0 µM 31% | [2]; at 1.2 µM 10% | [2]; at 3.7 µM 3% | [2]; at 11.0 µM 15% | [2]; at 33.0 µM 22% | [2]; at 100.0 µM 54% | [3]; at 1.2 µM 9% | [3]; at 3.7 µM 2% | [3]; at 11.0 µM 5% | [3]; at 33.0 µM 33% | [3]; at 100.0 µM 23% | [4]; at 1.2 µM -2% | [4]; at 3.7 µM 1% | [4]; at 11.0 µM -7% | [4]; at 33.0 µM 38% | [5]; at 1.2 µM -1% | [5]; at 3.7 µM 2% | [5]; [16] 14% | [5]; at 11.0 µM 12% | [5]; at 33.0 µM 30% | [5]; [17] 44% | [5]; at 50.0 µM 58.2% | [6]; at 1.2 µM 5% | [6]; at 3.7 µM 10% | [6]; [16] -9% | [6]; at 11.0 µM 10% | [6]; at 33.0 µM 8% | [6]; [17] 16% | [6]; at 50.0 µM 45% | [7]; at 1.2 µM -21% | [7]; at 3.7 µM -17% | [7]; at 11.0 µM -20% | [7]; at 33.0 µM 6% | [8]; [16] 11% | [8]; [17] 44% | [8]; at 50.0 µM 59.6% | [9]; at 1.2 µM 14% | [9]; at 3.7 µM 4% | [9]; at 11.0 µM 9% | [9]; at 33.0 µM -3% | [9]; at 100.0 µM 54% | [10]; [16] -11% | [10]; [17] 26% | [10]; at 50.0 µM 38.7% | [11]; at 1.2 µM -2% | [11]; at 3.7 µM 17% | [11]; [16] -31% | [11]; at 11.0 µM 15% | [12]; at 1.2 µM 2% | [12]; at 3.7 µM 7% | [12]; at 11.0 µM 28% | [12]; at 33.0 µM 44% | [13]; at 1.2 µM 3% | [13]; at 3.7 µM -8% | [13]; at 11.0 µM 1% | [13]; at 33.0 µM 32% | [14]; at 1.2 µM -8% | [14]; at 3.7 µM -14% | [14]; at 11.0 µM 13% | [14]; at 33.0 µM 41% | [15]; [16] -27% | [15]; [17] 42% | [15]; at 50.0 µM 51%

CC(=O)/C(=C\c1ccc(Cl)c(Cl)c1)C(=O)C(C)CN(C)C (stereo not drawn)
active: [1]; at 100.0 µM 91% | [2]; at 100.0 µM 90% | [3]; at 100.0 µM 90% | [4]; at 100.0 µM 93% | [5]; at 100.0 µM 91% | [6]; [17] 76% | [6]; at 50.0 µM 87.5% | [6]; at 100.0 µM 93% | [7]; at 100.0 µM 92% | [8]; [17] 97% | [8]; at 50.0 µM 85.7% | [9]; at 100.0 µM 81% | [10]; [17] 93% | [10]; at 50.0 µM 81.2% | [11]; [17] 96% | [11]; at 50.0 µM 82.8% | [11]; at 100.0 µM 93%
inactive: [1]; at 1.2 µM 19% | [1]; at 3.7 µM 21% | [1]; at 11.0 µM 33% | [1]; at 33.0 µM 52% | [2]; at 1.2 µM -12% | [2]; at 3.7 µM -13% | [2]; at 11.0 µM -12% | [2]; at 33.0 µM 10% | [3]; at 1.2 µM 7% | [3]; at 3.7 µM 7% | [3]; at 11.0 µM 3% | [3]; at 33.0 µM 37% | [4]; at 1.2 µM 6% | [4]; at 3.7 µM -2% | [4]; at 11.0 µM 10% | [4]; at 33.0 µM 46% | [5]; at 1.2 µM 26% | [5]; at 3.7 µM 22% | [5]; [16] 14% | [5]; at 11.0 µM 18% | [5]; at 33.0 µM 62% | [5]; [17] 36% | [5]; at 50.0 µM 64.4% | [6]; at 1.2 µM 19% | [6]; at 3.7 µM 29% | [6]; [16] 9% | [6]; at 11.0 µM 38% | [6]; at 33.0 µM 51% | [7]; at 1.2 µM -3% | [7]; at 3.7 µM 2% | [7]; at 11.0 µM -8% | [7]; at 33.0 µM 22% | [8]; [16] -8% | [9]; at 1.2 µM 8% | [9]; at 3.7 µM -2% | [9]; at 11.0 µM 17% | [9]; at 33.0 µM 44% | [10]; [16] -1% | [11]; at 1.2 µM 7% | [11]; at 3.7 µM -1% | [11]; [16] 12% | [11]; at 11.0 µM 11% | [11]; at 33.0 µM 53%
